Source: PubChem BioAssay AID1159580 (chemical genetic matrix, 2015)
Among all 5,500 compounds or so, about 2,000 (36%) were called active. About 18% were inconclusive and are not listed. No stated cut-off is given here; in the data, active means normalized growth mostly below about 0.91 (no sharp cut-off); inconclusive means no clear call, values can overlap the other calls; inactive means mostly above about 0.92. The list shows a part of the results.

Assay: chemical genetic growth profiling, strain panel (AID 1159580);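 further: tested at 20 µM; growth read once vehicle control cultures reached saturation at 30 °C; 1 = growth at the plate median or of vehicle wells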
Conditions: S. cerevisiae deletion strains, growth OD

Measured: normalized growth

Cc1ccc2c(c1)C(N1CCN(C)CC1)=Nc1cccnc1N2
inactive: locus YAL040C, strain CLN3, stronger effect = lower value 0.99 | locus YCL061C, strain MRC1 (second series), stronger effect = lower value 0.989 | locus YDR150W, strain NUM1, stronger effect = lower value 0.986 | locus YDR363W, strain ESC2, stronger effect = lower value 1.02 | locus YER002W, strain NOP16, stronger effect = lower value 1 | locus YGR078C, strain PAC10, stronger effect = lower value 0.983 | locus YJR075W, strain HOC1, stronger effect = lower value 1 | locus YMR263W, strain SAP30, stronger effect = lower value 0.982 | locus YNL128W, strain TEP1, stronger effect = lower value 1.09 | locus YNL153C, strain GIM3, stronger effect = lower value 0.998 | locus YNL175C, strain NOP13, stronger effect = lower value 0.997 | locus YNL197C, strain WHI3, stronger effect = lower value 0.988 | locus YNL224C, strain SQS1, stronger effect = lower value 1.01 | locus YNL322C, strain KRE1, stronger effect = lower value 0.988 | locus YOR083W, strain WHI5 (second series), stronger effect = lower value 0.991

Cc1cc2c(s1)Nc1ccccc1N=C2N1CCN(C)CC1
inactive: locus YHR030C, strain SLT2, stronger effect = lower value 0.975 | locus YHR079C, strain IRE1, stronger effect = lower value 0.976 | locus YJL095W, strain BCK1, stronger effect = lower value 1.01 | locus YJR066W, strain TOR1, stronger effect = lower value 0.944 | locus YLR113W, strain HOG1, stronger effect = lower value 1.05 | locus YNL183C, strain NPR1, stronger effect = lower value 0.969 | locus YOR231W, strain MKK1, stronger effect = lower value 1 | locus YPL256C, strain CLN2, stronger effect = lower value 1.03
